# About 83,000 compounds went through this panel and 20% of them were active in at least one assay; those are over-represented in the sample as a whole.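 Cell lines were cultured in 96-well plates, exposed to a single compound concentration, and assessed for percent growth 48 hours later.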 Unmarked numbers belong to inactive results. Calls of active or inactive are those of the source. Rule for the calls: active = growth percent below 10; inactive = the rest.
# Assays:
# Test in all cases: NCI-60 one-dose screen, 48 h (100 = growth as untreated, 0 = no growth, -100 = all killed)
# Conditions in all cases: 10 µM unless noted
# DU-145 prostate = tested on: DU-145 prostate
# K-562 leukemia = tested on: K-562 leukemia
# MALME-3M melanoma = tested on: MALME-3M melanoma
# MDA-MB-231 breast = tested on: MDA-MB-231 breast
# RXF 393 renal = tested on: RXF 393 renal
# SF-268 CNS = tested on: SF-268 CNS
# SF-295 CNS = tested on: SF-295 CNS
# SF-539 CNS = tested on: SF-539 CNS
# UACC-257 melanoma = tested on: UACC-257 melanoma
# M14 melanoma = tested on: M14 melanoma
# HCT-15 colon = tested on: HCT-15 colon
# HT29 colon = tested on: HT29 colon
# SNB-75 CNS = tested on: SNB-75 CNS
# SNB-19 CNS = tested on: SNB-19 CNS
# U251 CNS = tested on: U251 CNS
# PC-3 prostate = tested on: PC-3 prostate
# SK-MEL-5 melanoma = tested on: SK-MEL-5 melanoma
# UACC-62 melanoma = tested on: UACC-62 melanoma
# LOX IMVI melanoma = tested on: LOX IMVI melanoma
# SK-MEL-28 melanoma = tested on: SK-MEL-28 melanoma
SMILES,growth (DU-145 prostate),growth (K-562 leukemia),growth (MALME-3M melanoma),growth (MDA-MB-231 breast),growth (RXF 393 renal),growth (SF-268 CNS),growth (SF-295 CNS),growth (SF-539 CNS),growth (UACC-257 melanoma),growth (M14 melanoma),growth (HCT-15 colon),growth (HT29 colon),growth (SNB-75 CNS),growth (SNB-19 CNS),growth (U251 CNS),growth (PC-3 prostate),growth (SK-MEL-5 melanoma),growth (UACC-62 melanoma),growth (LOX IMVI melanoma),growth (SK-MEL-28 melanoma)
NC1(CO)COC(c2ccccc2)OC1 (stereo not given),115%,89.5%,109%,112%,104%,110%,113%,109%,98.4%,118%,113%,96.7%,120%,111%,97.5%,99%,96.1%,111%,107%,118%
COc1ccc(C2CC(c3cc(OC)c(OC)c(OC)c3)=NO2)cc1OCCCCOc1cc2c(cc1OC)C(=O)N1CCC[C@H]1C=N2 (stereo not given in full),13.4%,34.8%,-43.1% (active),11.7%,-67.1% (active),16.7%,2.46% (active),-39% (active),24.6%,-16.2% (active),39.8%,-13.9% (active),-14.2% (active),16.5%,4.05% (active),45.8%,-79.6% (active),-67.8% (active),-39.7% (active),-23.1% (active)
O=C(/C=C/c1ccc(Cl)cc1)c1cccc(OCCCOc2cccc(C(=O)/C=C/c3ccc(Cl)cc3)c2)c1,113%,88.8%,109%,110%,106%,105%,100%,112%,98.6%,98.6%,90.3%,98.6%,91.5%,99.1%,86.3%,104%,102%,90%,99.1%,102%
COc1cc(-c2nc3c(ncc4ccc(=O)n(-c5ccccc5)c43)s2)cc(OC)c1OC,80.2%,90.5%,65.4%,64.1%,48.2%,69.1%,90.4%,57.4%,101%,87.6%,78.6%,84.2%,56%,86.1%,80.3%,56.9%,68.5%,78.7%,58.4%,78.3%
COc1ccc2[nH]cc(-c3nc(-c4c[nH]c5c(Cl)nccc45)cs3)c2c1,32.6%,19.3%,65.8%,31.7%,37.7%,73%,11.9%,34.9%,-48.3% (active),-26% (active),-16.1% (active),15.8%,54.1%,63.9%,17.5%,31%,55.6%,52%,13.2%,42%
COc1ccc(C2=NN(C(C)=O)C(c3cn(-c4ccccc4)nc3-c3ccc(Cl)cc3)C2)cc1 (stereo not given),17.4%,13.1%,52%,17.2%,-10.5% (active),27.2%,42.4%,15.8%,66.4%,17.2%,17.1%,-6.18% (active),-4.48% (active),34.2%,-7.11% (active),34.3%,27.1%,20%,0.526% (active),56.3%
CCCCCCCCCCCCCCCCCC1=NC(C)(C)CN1CC(C)O (stereo not given),34.5%,-25.7% (active),97.4%,-9.03% (active),66.4%,14.6%,95.9%,19.9%,103%,36.6%,10.3%,-4.49% (active),97.8%,85.3%,74%,53.4%,100%,105%,-83.1% (active),105%
CN1CCN(Cc2ccc(NC(=O)c3cncc(C#Cc4cnc5ccc(Cl)nn45)c3)cc2C(F)(F)F)CC1,4.06% (active),1.96% (active),-63.1% (active),-1.94% (active),-52.8% (active),-41.6% (active),9.72% (active),-62% (active),3.9% (active),-56.7% (active),0.05% (active),2.68% (active),-52.4% (active),6.75% (active),4.22% (active),-18.6% (active),-58.7% (active),-14.5% (active),-44.3% (active),-8.84% (active)
COc1cc(/C=N/Nc2ccc(Br)cc2)cc(OC)c1OC,63.1%,9.82% (active),55.5%,47.5%,102%,52.5%,60.9%,63.5%,84.6%,18.4%,18.9%,29.2%,87.5%,91.6%,65.5%,60.9%,85%,36.8%,13.5%,82.1%
CN(C)c1ccc(-c2nc(-c3ccccc3)c(-c3ccccc3)[nH]2)cc1,102%,65.7%,107%,95.3%,104%,112%,88.6%,102%,110%,82.7%,77.5%,58.9%,106%,106%,103%,76.9%,100%,97.7%,88.7%,103%
N#CC1=C(N)Oc2ccc3ccccc3c2C1c1ccc([N+](=O)[O-])cc1 (stereo not given),104%,77.7%,51.4%,57.8%,94.7%,80.5%,84.6%,85.7%,89.3%,89.7%,87.6%,105%,61.7%,86.8%,94.2%,69.8%,86.2%,77.3%,74.6%,99.1%
O=C1c2ccccc2C(=O)C1c1ccc(Br)cc1,118%,104%,88.8%,89.4%,121%,113%,90.5%,104%,110%,109%,92.7%,101%,65%,104%,95.8%,97.9%,107%,98.3%,88.9%,98%
COc1ccc(/C(C)=C(\c2ccc(Cl)cc2)c2ccc(OCCN3CCCCC3)cc2)cc1,78.8%,3.68% (active),35.1%,45.7%,33.5%,59.2%,7.09% (active),43.9%,1.77% (active),4.01% (active),9.98% (active),-2.6% (active),89.1%,62.8%,36.4%,41%,-39% (active),33.4%,3.11% (active),20.1%
Cc1ccc(S(=O)(=O)c2nc(-c3ccccc3)oc2Sc2nc3ccccc3s2)cc1,100%,42.9%,66.4%,75.3%,77.3%,58.3%,92.1%,93.3%,101%,13.4%,44.8%,94.2%,70.8%,100%,90.5%,97.2%,53.3%,80.3%,24.6%,109%
O=C(CI)NC(=O)NC(=O)NCc1ccccc1,78.2%,-59.8% (active),-59% (active),11.3%,48.5%,58.5%,91.6%,27.3%,83%,6.48% (active),17.4%,17.2%,81.4%,101%,84%,93.9%,56.1%,79.3%,-77.7% (active),49.4%

# Source: PubChem BioAssay (NCI)
